Rows were chosen to be rich in hits. Some 2.1% of all compounds tested hit in one or more screens of this group.
DUSP3 inh: inhibitors of human VHR1 phosphatase (DUSP3); P51452; recombinant VHR phosphatase, pNPP absorbance; inhibition, % at 13.3 µM; 290,000 compounds, 0.52% hits; in the data active = inhibition above about 50%
Target sequence (P51452 whole entry, looked up): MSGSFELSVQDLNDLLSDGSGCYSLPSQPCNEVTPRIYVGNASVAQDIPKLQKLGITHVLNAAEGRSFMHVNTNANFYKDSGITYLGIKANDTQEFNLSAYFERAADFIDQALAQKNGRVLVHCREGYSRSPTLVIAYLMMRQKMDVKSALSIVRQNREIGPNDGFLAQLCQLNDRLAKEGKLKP
BJeLR viability: BJeLR cell viability loss | AID 1554 | 300,000 compounds, 0.17% hits | BJeLR (HRASV12) viability, CellTiter-Glo ATP luminescence, 48 h | inhibition, % (test concentration not listed); in the data active = inhibition above about 50%; inconclusive = no clear call, values can overlap the other calls
MazF activator: MazEF (E. coli) toxin RNase activation. FAM/BHQ RNA-DNA oligo cleavage fluorescence, 5 h. activation, % at 20 µM. 350,000 compounds, 0.32% hits. AID 504720. P0AE70; in the data active = activation above about 50%
Target sequence (P0AE70 whole entry, looked up): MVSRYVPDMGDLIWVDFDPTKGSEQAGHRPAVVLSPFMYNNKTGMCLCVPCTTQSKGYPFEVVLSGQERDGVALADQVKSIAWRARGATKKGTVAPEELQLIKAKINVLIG
PfHsp40 yeast: restores yeast growth despite PfHsp40 toxicity. S. cerevisiae expressing PfHsp40, growth rescue, ATP luminescence. growth rescue, % at 12.5 µM. 340,000 compounds, 0.68% hits; in the data active = growth rescue above about 28%, passing the limit was not always enough; inconclusive = no clear call, values can overlap the other calls;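 note: yeast W303a lacking pdr1 and pdr3 grown in galactose medium; growth measured after three days at 30 °C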
PrP UTR inh: suppresses PrP 5' UTR mRNA reporter expression. cell-based PrP 5' UTR mRNA reporter, plate reader. inhibition, % (test concentration not listed). 340,000 compounds, 0.35% hits. AID 488862; in the data active = inhibition above about 52%; note: 0 = median of the neutral control wells
PrPC surface inh: reduces human prion protein on the cell surface; cell surface PrPC, TR-FRET read-out; inhibition, % at 13.8 µM; 370,000 compounds, 0.43% hits; P04156; in the data active = inhibition above about 24%; note: 0% = median of the test wells and 100% = reference compound wells
PrP 5UTR single: prion 5' UTR mRNA inhibition, cherry-pick retest; shares compounds with PrP UTR inh; cell-based prion protein 5' UTR reporter, plate reader; inhibition, % at 2.5 µM; 1,100 compounds, 48% hits; AID 504592; in the data active = inhibition above about 54%; inconclusive = no clear call, values can overlap the other calls
Numbers without * were called inactive; u = inconclusive; x = no result shown; ! = not active in a repeat.

SMILES	DUSP3 inh	BJeLR viability	MazF activator	PfHsp40 yeast	PrP UTR inh	PrPC surface inh	PrP 5UTR single
O=C(c1ccccc1)N1CCN(C(=O)c2ccc3c(c2)OCCO3)CC1	15	-1	1	0	78*	7	-12
CC1=CN2C(=N)/C(=C/c3ccco3)C(=O)N=C2S1	5	2	-13	0	-172	-6	x
CN(C)CCCNC(=O)c1ccc(Oc2ccccc2)cc1	1	-1	3	-1	88*	4	-12
COc1ccc(NC(=O)COC(=O)Cc2c[nH]c3ccccc23)cc1OC	20	1	-1	1	68*	7	-24
O=C(Nc1ccn(Cc2c(F)c(F)cc(F)c2F)n1)c1ccc(COc2ccc(Cl)cc2Cl)o1	-13	2	-25	1	-40	2	x
CC(C)CNC(=O)c1cccc2c(-c3cccc(C(N)=O)c3)coc12	x	x	x	x	x	13	x
CN1CCc2c(c3ccccc3n2Cc2ccccc2)C1	42	3	-1	0	58*!	-5	-6
CCN(CC)c1ccc(/C=N/N=C(N)N)c(O)c1	13	48	32	-1	62*	6	90*
O=c1c2ccccc2oc2cc(C#CC3(O)CCCCC3)ccc12	x	7	6	u	70*	4	55*
O=C(Cn1nnc(-c2ccc3c(c2)OCO3)n1)Nc1ccccc1C(=O)O	-6	10	2	0	-13	8	x
CC(C)(C)c1ccc(C(=O)N2CCCCCC2=O)cc1	-5	0	-2	2	59*	1	u
CCOc1ccc(OCc2cccc(C(=O)N3CCOCC3)c2)cc1	-12	0	-19	-1	61*	9	70*
Cc1cc(C(=O)CN2C(=O)c3ccccc3S2(=O)=O)c(C)n1C(C)C	x	x	2	-2	60*	-8	64*
Nc1ccc(Cn2ccc3c4c(N)nc(N)nc4ccc32)cc1	x	x	10	0	62*	9	-11
CCN1C(=O)[C@H]2[C@H]3CN=C(SCC4CC4)N3[C@@](Cc3ccccc3)(C(=O)OC)[C@H]2C1=O	x	x	2	-2	64*	-8	-1
NS(=O)(=O)c1ccc(Nc2nc(-c3ccc(O)cc3)cs2)cc1	-11	1	10	1	-19	-10	x
O=S1(=O)C[C@H](N2CCC[C@@H]2CO)[C@@H](COCc2ccccc2)N1	x	x	x	x	x	1	x
CC(=O)n1cc(-c2ccncc2)c2ccccc21	2	-3	10	-1	55*	0	-3
CCN(CC)S(=O)(=O)c1ccc(C(=O)NCCc2ccccn2)cc1	28	-13	3	-1	78*	6	-14
Cc1ccc(Sc2c(CO)c(-c3ccccc3)nn2C)cc1	-2	29	3	2	73*	19	84*
c1ccc2ncccc2c1	x	x	6	1	63*	x	6
CCCNC(=O)Cn1nc(C(F)(F)F)cc1C	0	3	-4	0	58*	1	-12
COC(=O)c1cn(NC(=O)c2ccccc2[N+](=O)[O-])c(=O)c2ccccc12	9	x	-7	-1	56*	-4	-41
CCOC(=O)[C@]12CCC=C1N(Cc1ccc3c(c1)OCO3)C(=O)[C@H](CC(=O)N1CCCCC1)C2	x	x	x	x	x	-1	x
Nc1[nH]c(C(=O)c2ccccc2)c(-c2cccnc2)c1C(=O)NC1CCCCC1	x	x	x	x	x	-6	x
SMILES	DUSP3 inh	BJeLR viability	MazF activator	PfHsp40 yeast	PrP UTR inh	PrPC surface inh	PrP 5UTR single
N/C(=N\OC(=O)c1ccc(Cl)cc1[N+](=O)[O-])c1ccccn1	18	-4	-7	2	-14	0	x
CCOC(=O)C1=CN(CC2CCCCC2)CCC1=O	x	x	5	0	84*	-2	14
CC(C)C(=O)NNC(=O)CSc1nc(C2CCCCC2)nc2ccccc12	4	3	-37	-1	-4	3	x
CC(C)OC(=O)c1cc(C(=O)c2cc(Br)ccc2O)coc1=N	2	-11	-4	-1	63*	-2	-15
COC(=O)[C@@]1(Cc2ccc(F)cc2)[C@H]2c3cc(C(=O)N(C)C)n(CCc4c[nH]c5ccc(O)cc45)c3C[C@H]2CN1C(=O)c1ccccc1	x	x	x	x	x	-9	x
N/C(=N\OC(=O)c1ccc(Cl)cc1Cl)c1ccccn1	6	13	8	-2	79*	3	55*
S=C1NCCN1CC1CCN(CCCC2CCCC2)CC1	x	x	9	0	-12	-1	x
N#Cc1ccc(NC(=O)CCc2nc3ccccc3s2)cc1	11	2	29	0	-18	5	x
CC(C)(C)OC(=O)N1CC=C2C(C#N)=C(N)C(C#N)(C#N)C(c3cccs3)C2C1 (configuration not stated)	6	-9	10	0	-57	4	x
O=C(CNC(=O)c1cccc(F)c1)OCC(=O)N1CCN(C(=O)c2ccco2)CC1	11	1	9	0	-27	1	x
CC(C)CN1CN2Cc3ccccc3C2CS1(=O)=O (configuration not stated)	x	x	x	x	x	-13	x
Cc1noc(C)c1COC(=O)CCCNC(=O)c1ccc(Cl)cc1	13	2	8	1	-19	-3	x
CCN(CC)S(=O)(=O)c1ccc(N2CCCC2)c(NC(=O)CN2C(=O)NC3(CCCC3)C2=O)c1	x	-1	6	-1	77*	-5	14
Cc1ccc(C)c(NC(=O)Cc2nc(CNCC(C)C)cs2)c1	32	-4	13	1	-14	0	x
N/C(=N\OC(=O)c1ccc([N+](=O)[O-])cc1Cl)c1ccccn1	5	-2	5	-3	65*	-6	u
O=C(Nc1c(Cl)cc2c(c1Cl)Cc1cc([N+](=O)[O-])ccc1-2)C(Cl)Cl	x	x	0	-1	82*	-5	-6
Cc1nn(-c2ccccc2)c(Cl)c1C(=O)NCCCCNC(=O)c1c(C)nn(-c2ccccc2)c1Cl	-6	-14	1	2	74*	-3	6
Cc1cc(C=C2C(=O)N(C)C(=S)N(C)C2=O)c(C)n1C1CCCC1	14	-3	-36	0	-15	3	x
CCN(CC)C(=O)Cn1cc(C=C2C(=O)N(C)C(=O)N(C)C2=O)c2ccccc21	x	13	-25	0	x	3	x
Cc1ccsc1C(=O)OCC(=O)NC1CCCCC1	x	x	-4	x	x	-2	x
Cc1cccc(NC(=O)N2C[C@H]3C[C@@H](C2)c2cccc(=O)n2C3)c1	21	2	0	0	-13	-8	x
Cc1ccc(-c2cnc(C(O)c3c(C)cccc3C)[nH]2)cc1 (configuration not stated)	x	x	x	x	x	12	x
CCCCCCCCCCOC(=O)Cn1c(COc2ccccc2C)[n+](C)c2ccccc21	4	2	-86	9	18	x	x
COc1ccc(C2=Nn3c(nnc3-c3ccccc3OC)SC2)cc1OC	38	8	3	0	56*	15	77*
CCC(CC)C(=O)N(C)c1c(C)nc2c(OCc3cccc(Cl)c3)cccn12	x	x	x	x	x	20	x

Compound activity deposited in PubChem BioAssay by several laboratories.
